According to article PMC4336329 (PLoS ONE, 2015):
Among all 310,000 compounds or so, about 14,000 (4.5%) showed an effect of 50% or more. Effects have a minus sign here. The full list was thinned out, with strong results kept by preference.

Biological target: human ether-à-go-go-related gene (hERG) potassium channel (human, UniProt Q12809)
Experiment: primary screen, population patch clamp on CHO cells stably expressing hERG; higher = less effect of the substance
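Further: peak tail current of the secondary pulse compared with the same well before compound.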

human ether-à-go-go-related gene (hERG) potassium channel, sequence (Q12809 whole entry, looked up): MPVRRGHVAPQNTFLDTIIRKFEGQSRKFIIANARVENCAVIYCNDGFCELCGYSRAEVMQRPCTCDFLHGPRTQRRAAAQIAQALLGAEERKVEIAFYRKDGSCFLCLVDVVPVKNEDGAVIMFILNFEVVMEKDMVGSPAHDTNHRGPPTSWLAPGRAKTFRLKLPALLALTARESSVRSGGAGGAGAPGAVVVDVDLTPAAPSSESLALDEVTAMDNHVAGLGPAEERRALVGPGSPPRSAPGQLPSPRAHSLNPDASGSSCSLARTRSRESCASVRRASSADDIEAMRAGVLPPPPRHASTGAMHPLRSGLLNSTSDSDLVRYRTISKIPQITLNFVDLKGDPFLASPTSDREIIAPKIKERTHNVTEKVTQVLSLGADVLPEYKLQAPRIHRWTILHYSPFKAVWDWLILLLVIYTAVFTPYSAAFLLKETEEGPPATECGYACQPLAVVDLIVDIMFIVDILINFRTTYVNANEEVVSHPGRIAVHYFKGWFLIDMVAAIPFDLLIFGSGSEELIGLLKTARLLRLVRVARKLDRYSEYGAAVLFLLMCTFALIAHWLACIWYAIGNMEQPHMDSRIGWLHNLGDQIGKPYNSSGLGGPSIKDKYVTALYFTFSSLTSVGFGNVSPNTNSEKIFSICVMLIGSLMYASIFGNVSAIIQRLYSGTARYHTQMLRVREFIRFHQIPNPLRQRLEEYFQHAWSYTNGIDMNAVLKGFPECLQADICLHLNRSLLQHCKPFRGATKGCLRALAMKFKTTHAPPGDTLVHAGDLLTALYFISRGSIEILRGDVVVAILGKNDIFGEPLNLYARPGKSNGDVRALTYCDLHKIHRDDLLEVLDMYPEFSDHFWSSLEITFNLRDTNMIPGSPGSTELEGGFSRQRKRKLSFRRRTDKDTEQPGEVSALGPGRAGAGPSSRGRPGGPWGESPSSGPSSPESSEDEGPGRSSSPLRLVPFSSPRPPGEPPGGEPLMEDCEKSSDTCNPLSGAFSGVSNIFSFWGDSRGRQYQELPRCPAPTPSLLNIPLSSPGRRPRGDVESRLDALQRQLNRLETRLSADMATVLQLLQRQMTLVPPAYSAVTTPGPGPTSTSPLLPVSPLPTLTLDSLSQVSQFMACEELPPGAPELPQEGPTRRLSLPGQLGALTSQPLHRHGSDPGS

SMILES | hERG current change (%, negative = inhibition) at 10uM
COCCNC(=O)c1ccc(N2CC3CC(C2)c2cccc(=O)n2C3)c([N+](=O)[O-])c1 (stereo not shown) | 21.4%
O=C(C1=C[C@@H](c2coc3ccccc3c2=O)C[C@@H](OCCCCO)O1)N1CCOCC1 | 7.47%
Brc1ccc([C@H]2CN3CCSC3=N2)cc1.O=C(O)C(=O)O | -35.7%
CCOC(=O)c1c(C)n(CC(O)CN2CCOCC2)c2cc(Br)c(OC)cc12.Cl (stereo not shown) | -24%
Nc1cc(C(=O)OCC(=O)N2CCOCC2)ccc1Cl | 17.8%
CCN(Cc1ccccc1)C(=O)CN1C(=O)NC(CC)(c2ccc(F)cc2)C1=O (stereo not shown) | -7.55%
COc1ccc(C(=O)/C=C/c2cccs2)c(OC(=O)c2cccc([N+](=O)[O-])c2)c1 | 5.34%
CC1CCC2(CC1)NC(=O)N(Cc1cccc(C(F)(F)F)c1)C2=O (stereo not shown) | 12.9%
O=[N+]([O-])c1cccc(S(=O)(=O)c2ccc(NCCO)c([N+](=O)[O-])c2)c1 | -51%
Cc1cc(-c2ccc(C)c(S(=O)(=O)NCCCN3CCN(c4ccccc4F)CC3)c2)on1 | 10.3%
Cn1c(=O)n(Cc2ccccc2)c(=O)c2c1nc1n2CCCN1Cc1ccccc1 | -31.1%
Cc1ccc(SCC(=O)OCC(=O)N(C)C2CCS(=O)(=O)C2)cc1C (stereo not shown) | -11.5%
CCCCCCCCCCCCCCCC[n+]1cccc2ccccc21.[I-] | -71.2%
c1ccc2[nH]c(CSc3nnc(-c4ccncc4)o3)nc2c1 | -24.8%
COc1ccc(NC(=O)CN(C)C(=O)c2ccc(N3CCCCC3)c([N+](=O)[O-])c2)cc1 | -76.8%
O=C(O)/C=C\C(=O)N1CCc2ccccc21 | 27.9%
Cc1cc(C)cc(OCc2ccc(C(=O)NN)o2)c1 | 14.2%
CCn1c(SCC(=O)Nc2ccc(NC(=O)c3ccco3)c(OC)c2)nc2ccccc2c1=O | -20%
Cl.Oc1cccc(C(O)CNCc2ccc(-c3ccccc3)cc2)c1 (stereo not shown) | -66%
Cc1cccc(N2CCN(Cc3ccc4c(c3)OCO4)CC2)c1C | 3.83%
CS(=O)(=O)N1CCc2cc(NC(=O)c3ccc(Cl)cc3Cl)ccc21 | 1.5%
CCCCCC(O)CCC(=O)NNC1=CC(=O)CC(C)(C)C1 (stereo not shown) | 13.9%
N#CC1=C(N)NC(SCC(=O)Nc2ccc(Br)cc2)=C(C#N)C12CCCCC2 | 13.4%

SMILES | hERG current change (%, negative = inhibition) at 10uM
COc1ccc(NC(=O)NC2CCCc3ccccc32)c(OC)c1 (stereo not shown) | 13.3%
c1ccc2c(c1)nc(NC1CCCCC1)c1nncn12 | -35.2%
Cn1c(CO)cnc1SCc1ccc(F)cc1 | 18.2%
C=CCc1ccccc1OCC(O)CN1CCN(CCN2C(=O)c3cccc4cccc(c34)C2=O)CC1.Cl (stereo not shown) | -57.8%
CN1CCN(CCOCCOc2ccc(Br)cc2Cl)CC1.O=C(O)C(=O)O | -14.2%
Cc1cccc(NC(=O)CCN2CC(C)CC(C)C2)c1.Cl (stereo not shown) | -49.2%
N=c1c2c3c(sc2ncn1CCN1CCOCC1)CCCC3 | -16.9%
c1coc(CNc2nc3ccccc3s2)c1 | 11.1%
CCC1=Nc2cc(C(=O)O)ccc2Sc2ccccc21 | 21.2%
CC(=O)N1CCN(C(=O)c2cccc(S(=O)(=O)N3CCN(c4ccc(F)cc4)CC3)c2)CC1 | -20.1%
CN(Cc1cnn(C)c1)C(=O)C1CCC(=O)N(Cc2ccc(Cl)cc2)C1 (stereo not shown) | -9.64%
C=CCNC(=S)NNC(=O)CCC(O)CCCCC (stereo not shown) | 16.4%
Cl.O=C(CCN1C(=O)c2ccccc2S1(=O)=O)N1CCN(c2ccccc2)CC1 | 2.96%
Cc1ccc(CNC(=O)C2CCC(=O)N(Cc3ccc(Cl)cc3)C2)cc1F (stereo not shown) | -63.6%
COc1cc2c(C(=O)N3CCN(C4CCCCC4)CC3)cn(CC(C)C)c(=O)c2cc1OC | -63.3%
CCOC(=O)C1=CN(CC2CCCO2)C=C(C(=O)OCC)C1c1ccccc1C(F)(F)F (stereo not shown) | -64.7%
CCOc1ccc2[nH]c(=O)c(CN(CCN3CCCC3)C(=S)Nc3ccccc3OC)cc2c1 | -49.7%
CCn1cc(C(=O)NCC(OC)OC)c(=O)c2cc(S(=O)(=O)N3CCCC3)ccc21 | 10.3%
CC[C@]12C=CCN3CCC4(c5cc(Br)c(OC)cc5N(C)C4[C@@](O)(C(=O)OC)[C@@H]1OC(C)=O)C32 (stereo partly shown) | 7.6%
Cc1ccc2c(c1)N(C)/C(=C/c1cccc[n+]1C)S2.[I-] | -47.5%
CCOc1ccc(S(=O)(=O)n2cc(-c3ccccc3)c(N)n2)cc1 | 5.5%
COC(=O)COc1ccc(C2Nc3c(Cl)ccc(C(=O)O)c3C3C=CCC32)cc1 (stereo not shown) | 12.9%
COc1cc(CCN)ccc1O.Cl | 15.1%

SMILES | hERG current change (%, negative = inhibition) at 10uM
Cc1cc(C)cc(N(CCC(=O)Nc2nnc(C3CC3)s2)S(=O)(=O)c2ccc(Cl)cc2)c1 | 4.63%
CN1CCN(c2nc(N3CCN(CCO)CC3)nc3ccccc23)CC1.Cl | 7.33%
CC(=O)c1cccc(CN2CCCC(N3CCN(c4ccccc4F)CC3)C2)c1 (stereo not shown) | -35.3%
Cc1nc2c3cc(F)ccc3n(Cc3ccccc3)c2s1 | 4.24%
O=C(COc1ccccc1)Nc1ccccc1N1CCCCC1 | 2.27%
CCCN(C(=O)Cc1ccc(S(=O)(=O)N2CCOCC2)s1)c1c(N)n(Cc2ccccc2)c(=O)[nH]c1=O | 16.8%
COc1ccc(C(=O)N2CCCC2)cc1 | -2.88%
CCCN(CCC)CCCNC(=O)c1cn(-c2ccc(OC)cc2)c(=O)c2ccccc12 | -48%
Cn1c(N2CCCC2)nc2c1c(=O)n(Cc1ccc(Cl)cc1)c(=O)n2C | -68.6%
O=C(NCC(c1cccs1)N1CCOCC1)c1cc([N+](=O)[O-])ccc1Cl (stereo not shown) | -20.5%
OCCC1CN(Cc2cccn2-c2cccnc2)CCN1C1CCCCC1 (stereo not shown) | -28.1%
CC1CC(C)CN(CCCNC(=O)CCC(=O)N2CC(C)Oc3ccccc32)C1 (stereo not shown) | -32.2%
Cc1ccc(C(=O)OCC(=O)Nc2ccc(F)c(Cl)c2)o1 | 17%
Cc1nnc(CN(C)Cc2cn[nH]c2-c2ccc(-c3ccccc3)cc2)o1 | -15.1%
CN(C)CCCN(C(=O)COc1ccccc1)c1nc2ccc(Cl)cc2s1.Cl | -67.1%
Fc1ccc(CSc2ccc3nnc(-c4cccnc4)n3n2)cc1 | -71.5%
Cc1ccc(CN2CCCC(C(=O)c3cccc(C(F)(F)F)c3)C2)o1 (stereo not shown) | -19.3%
CN(C)CCCNc1nc(-c2ccc(Cl)cc2)nc2ccccc12 | -35.5%
CC(C)CC(COCc1ccc(C(F)(F)F)cc1)N1CCN(C(=O)c2ccc(C(F)(F)F)cc2)CCC1=O (stereo not shown) | -16.7%
CC(C)CNC(=O)C1CCCN(S(=O)(=O)c2ccc(-n3cnnn3)cc2)C1 (stereo not shown) | -0.697%
Cc1ccc(C2=NOC(=O)/C2=C\c2ccc(C)o2)cc1 | 6.75%
COc1ccc(CCNC(=O)/C(=C/c2cccnc2)NC(=O)c2ccccc2)cc1OC | -3.35%
Cc1nnn(-c2nonc2N)c1C(=O)N/N=C/c1cccc2ccccc12 | -7.26%

SMILES | hERG current change (%, negative = inhibition) at 10uM
COP(=O)(OC)C(Nc1ccccc1)c1ccccc1 (stereo not shown) | 11.4%
CCOC(=O)c1[nH]c2ccccc2c1NC(=O)C1CCCC1 | 3.28%
COC(=O)CCN(C(=O)c1cc(OC)c(OC)c(OC)c1)c1ccccn1 | 6.81%
O=C(O)C(=O)O.OCC1CCCCN1CC(O)COC(c1ccc(F)cc1)c1ccc(F)cc1 (stereo not shown) | -71%
Cc1ccc(C(=O)Nc2cccc(C(F)(F)F)c2)cc1Nc1cncnc1.O=C(O)C(F)(F)F | -74.3%
O=P(O)(c1ccccc1)c1ccccc1O | -7.16%
C=CCn1c(SCC(=O)Nc2ccc(O)cc2)nc2sc(CC)cc2c1=O | -62.5%
COc1cccc2cc(C(=O)NCc3ccco3)c(=O)oc12 | 2.32%
COc1ccc(Cl)cc1NC(=O)CN1CCN(S(=O)(=O)N2CCC(C)CC2)CC1 | -32.1%
CC(=O)Nc1ccc(S(=O)(=O)N2CCSC2c2ccc(C)cc2)cc1 (stereo not shown) | 2.9%
Cc1noc(NC(=O)c2ccccc2C(F)(F)F)c1C#N | -46%
COC(=O)Cc1ccc(NC(=S)NCCO)cc1 | 17.6%
O=C(NCC1CC1)c1onc(CSc2ccc(F)cc2)c1C(=O)NCC1CC1 | -51.6%
CC1(C)CC(=O)C=C(N2CCNCC2)C1 | 14.9%
Cc1ccccc1NC(=S)N(CCN(C)C)C(C)c1ccccn1 (stereo not shown) | -8.78%
CCCNCc1cc(OC)c(OCc2ccccc2)cc1Br.Cl | -28.2%
O=C1NC(=O)N(CCc2ccc(F)cc2)C(=O)/C1=C/c1cccs1 | 16.1%
Cl.Nc1nc(N2CCN(C(=O)c3ccco3)CC2)nc2ccccc12 | -49.4%
Cc1ccc(N(CC(=O)NC2CCCCC2)S(=O)(=O)c2cccs2)cc1 | 5.9%
O=C(NC1CCCCC1)N1CCN(c2ccc(Cl)cc2)CC1 | -27.8%
O=C(/C=C/c1ccc([N+](=O)[O-])cc1)Nc1cccnc1 | -62.7%
CC(=O)Nc1ccc(S(=O)(=O)N2CCN(c3nnnn3-c3ccccc3)CC2)cc1 | 13.1%
